Bioassay records (PubChem BioAssay)
Hits are enriched below; roughly 2.9% of the tested compounds scored in any of these assays.
Shn3 3UTR inh: reduction of Shn3 3'UTR firefly luciferase signal, primary screen, Schnurri-3 inhibitor project, cell-based, Clone20 osteoblasts, set 2. inhibition, % at 12.5 µM. AID 588674, 2011. Clone20 osteoblast Shn3 3'UTR firefly luciferase, 24 h. 360,000 compounds, 0.52% hits;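 active = mean inhibition of at least 75% with every replicate also reaching 75%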;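 also: 0% = median of neutral control wells and 100% = pilot-screen positive control compound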
Peg3 prom inh: Peg3 promoter-driven luciferase inhibitors, primary screen, cell-based, HeLa, luciferase luminescence; HeLa PEG-Prom luciferase reporter, overnight; inhibition, % at 20 µM; 360,000 compounds, 1.7% hits;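 active = inhibition of at least 50% at 20 µM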
HIF-2a inh: HIF-2a reporter inhibitors, primary screen, luminescence, 786-0 RCC cells; 786-0 RCC cells HIF-2a reporter, luciferase luminescence, overnight; inhibition, % at 18.8 µM; 360,000 compounds, 0.72% hits; AID 624352, 2012;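 active = inhibition of the luminescence signal of 40% or more relative to plate controls, in a single-dose primary screen at 18.75 µM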
EBV LMP1 NFkB: EBV LMP1-driven NF-kappaB luciferase reporter inhibitors, primary screen, cell-based, luminescence, single point; inhibition, % at 12.5 µM; AID 504558, 2011; 350,000 compounds, 0.69% hits; LMP1-induced NF-kappaB luciferase reporter cells; in the data active = inhibition above about 41%;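 also: 0% = neutral control wells and 100% = reference inhibitor control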
CF NFkB inh: inhibitors of PAF-induced NF-kB signaling, primary screen, cell-based, GFP fluorescence, uHTS; 360,000 compounds, 0.86% hits; KKLEB NF-kB-GFP reporter, GFP fluorescence overnight; inhibition, % at 5 µM;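 active = at least 50% inhibition at 5 µM, scaled per plate between neutral and stimulator controls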;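 also: PAF is a Pseudomonas aeruginosa culture filtrate used as stimulus; plate controls were PAF-stimulated DMSO wells for no effect and unstimulated DMSO wells for full effect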
KKLEB cytotox: cytotoxicity in KKLEB CF airway cells, primary screen, cytotoxicity control for CF NF-kB inhibitor project, cell-based, uHTS, fluorescence assay plates | KKLEB CF airway cells viability, ATPlite luminescence, overnight; stronger effect = lower value; cells stimulated with P. aeruginosa culture filtrate | activity change (cytotoxicity), % at 5 µM | 360,000 compounds, 0.36% hits | AID 602141, 2011;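 active = corrected activity change at or below -50% at 5 µM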
* marks the source's active call; other numbers are inactive results; . = no result shown.

SMILES	Shn3 3UTR inh	Peg3 prom inh	HIF-2a inh	EBV LMP1 NFkB	CF NFkB inh	KKLEB cytotox
O=C(NCCN1CCOCC1)c1cccc(S(=O)(=O)Nc2cc(Cl)ccc2Cl)c1	-19.9	19.4	18.1	5.0	-9.9	4.0
Cc1nn(-c2ccc(F)cc2)c2nc(N)c(C#N)c(-c3cccs3)c12	3.7	84.2*	10.1	4.5	14.5	-15.4
CCOc1ccc2[nH]c3c(N4CCN(C(=O)c5ccco5)CC4)ncnc3c2c1	14.1	32.3	23.4	.	-30.7	11.5
COc1ccccc1C(=O)Nc1ccc(C(=O)N2CCCCC2)cc1	-9.3	-21.2	-54.3	0.1	-0.1	5.1
O=C(NC(=S)Nc1cccc(NC(=S)NC(=O)c2ccccc2)c1)c1ccccc1	-24.8	-165.8	-128.2	-31.6	11.8	1.5
CN(C)CCCN1C(=O)c2cccc3cccc(c23)C1=O	-25.7	27.3	23.9	-41.3	-71.7	13.1
CC(=O)Nc1ccc(CNc2nc(NC(C)C)nc3cc(-c4ccccc4)sc23)cc1	22.8	64.6*	-31.3	.	-28.5	-55.7*
O=C1CCN(Cc2ccccc2)C=C1c1cccc(O)c1	-14.0	-15.2	-19.6	3.7	-3.6	12.1
COc1ccc(S(=O)(=O)N2CCCCCC2)cc1C(=O)OCc1cccc(OC)c1OC	-13.0	50.8*	0.6	45.9*	22.3	-6.8
COc1ccc(NC(=O)C2Cc3c(-c4cccc(C(C)=O)c4)ccnc3O2)cc1OC (centres undefined)	90.5*	25.5	-2.3	.	-103.7	12.9
CC(NC(=O)CNC(=O)c1sc2ccccc2c1Cl)c1ccc(S(N)(=O)=O)cc1 (centres undefined)	-8.5	-26.6	-23.4	1.6	11.8	-19.8
O=C1/C(=C/c2ccccc2)SC(=S)N1CC(=O)N1CCCCC1c1cccnc1 (centres undefined)	15.8	58.7*	72.9*	14.1	33.8	-13.7
CCCCSc1nc(SCC(=O)NCc2ccco2)c2c3c(sc2n1)COC(C)(CC)C3 (centres undefined)	32.7	77.2*	12.7	-2.5	-15.8	-12.8
CC(C)C1C(=O)N(Cc2cn(CCC3OCCO3)nn2)CCS(=O)(=O)N1Cc1ccc(-c2ccc(Cl)c(Cl)c2)cc1 (centres undefined)	88.8*	59.9*	-32.9	-22.9	31.0	-8.9
Cc1nn(-c2ccccc2)c(C)c1C(=O)OCC(=O)N1c2ccccc2NC(=O)C1(C)C	7.6	58.7*	5.7	-3.5	2.2	4.8
Fc1ccc(NC(=S)NC2CCN(Cc3ccccc3)CC2)cc1	11.2	9.0	2.2	5.4	2.3	7.3
CC(CCc1ccccc1)NC(=O)COC(=O)c1cc(NS(=O)(=O)c2ccc(Cl)c([N+](=O)[O-])c2)ccc1O (centres undefined)	-36.3	56.6*	54.5*	-9.5	2.1	3.2
Cc1cnc(C(=O)OCC(=O)N2CC(C)CC(C)C2)cn1 (centres undefined)	1.3	0.8	10.0	-4.8	-19.1	7.0
CCOc1ccc(-c2cc(C(=O)N3CCCC3)c3ccccc3n2)cc1	-78.5	-202.2	-199.6	-12.6	-11.5	-23.7
CN1CCN(CCCNC(=O)c2ccc3c(Cl)c4c(nc3c2)CCCC4)CC1	-28.7	87.1*	-20.2	-22.3	0.9	3.2
CC1CC(C)CN(S(=O)(=O)c2ccc(NC(=O)CCN3C(=O)C4CC=CCC4C3=O)cc2)C1 (centres undefined)	-16.7	13.8	5.5	71.7*	25.6	-1.5
Cc1ccc(NC(=O)C2CCN(S(C)(=O)=O)CC2)c(C)c1	-15.4	1.1	4.0	4.2	-31.6	-4.8
CCOc1cc(CNCCc2ccc(S(N)(=O)=O)cc2)ccc1OCc1ccccc1	84.2	17.3	12.4	-2.5	16.7	-22.0
Cc1ccc2nc(/C(C#N)=C/c3ccc(-c4cccc([N+](=O)[O-])c4)o3)[nH]c2c1	18.9	114.5*	13.8	3.7	-34.6	-7.8
O=C(N/N=C/c1coc2ccccc2c1=O)c1ccccc1	9.9	11.5	9.8	-2.3	5.6	3.0
Cc1cccc(C)c1NC(=O)C1c2ccccc2OCC(=O)N1Cc1cccnc1 (centres undefined)	.	.	-1.2	.	.	.
O=C(O)c1cccc(S(=O)(=O)Nc2ccc(OCc3ccccc3)cc2)c1	-24.9	-9.6	15.9	-0.4	4.3	5.8
